Z-score data for 77 compounds are collected here from PubChem BioAssay AID488969 (Vanderbilt High Throughput Screening Facility, 2010).

Over roughly 110,000 compounds, “z-score” has its median near -0.1; the highest 2% begin near 2. What follows is part of a selection rich in the highest values, with near analogues and random picks from the rest. Active and inactive are the calls of the source.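 The calls were made as follows: active = z-score in the third read window above 3 or below -3; inactive = the rest.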

Sequence of Metabotropic glutamate receptor 8 (Rattus norvegicus) (P70579 whole entry, looked up): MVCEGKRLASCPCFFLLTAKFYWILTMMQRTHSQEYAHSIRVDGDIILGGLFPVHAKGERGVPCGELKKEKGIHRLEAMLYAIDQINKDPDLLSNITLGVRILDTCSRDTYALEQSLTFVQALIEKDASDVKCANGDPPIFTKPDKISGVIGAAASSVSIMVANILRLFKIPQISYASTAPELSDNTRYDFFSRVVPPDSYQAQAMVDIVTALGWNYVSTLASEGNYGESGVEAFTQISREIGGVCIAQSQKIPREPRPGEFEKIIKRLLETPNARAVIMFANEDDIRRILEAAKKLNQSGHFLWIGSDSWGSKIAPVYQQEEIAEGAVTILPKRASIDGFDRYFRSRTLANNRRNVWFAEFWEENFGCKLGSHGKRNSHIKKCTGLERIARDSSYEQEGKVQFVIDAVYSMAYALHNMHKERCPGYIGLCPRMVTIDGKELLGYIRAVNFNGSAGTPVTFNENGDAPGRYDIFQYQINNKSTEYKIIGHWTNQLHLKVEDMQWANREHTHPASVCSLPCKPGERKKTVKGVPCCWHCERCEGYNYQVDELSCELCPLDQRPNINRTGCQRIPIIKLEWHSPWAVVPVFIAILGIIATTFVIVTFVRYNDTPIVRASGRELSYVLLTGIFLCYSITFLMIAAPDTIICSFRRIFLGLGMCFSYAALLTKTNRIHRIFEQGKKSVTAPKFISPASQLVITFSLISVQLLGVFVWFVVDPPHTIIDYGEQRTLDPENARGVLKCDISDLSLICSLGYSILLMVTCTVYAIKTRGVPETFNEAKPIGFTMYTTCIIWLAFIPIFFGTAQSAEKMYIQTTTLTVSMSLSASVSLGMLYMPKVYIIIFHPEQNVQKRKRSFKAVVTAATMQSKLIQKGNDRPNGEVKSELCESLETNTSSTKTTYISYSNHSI

This assay addresses Metabotropic glutamate receptor 8 (Rattus norvegicus) (UniProt P70579). Put plainly: mGluR8 Gi/Go-coupled signaling modulation – cell-based, rat, thallium flux, HTS, primary screen (AID 488969). The conditions noted are these: HEK293 rat mGluR8, GIRK (G protein-gated inwardly rectifying potassium channel) thallium flux, FluoZin2; at 10 µM; stronger effect = higher value; submaximal glutamate (EC20) added with thallium.
Consider `Cn1c2ccccc2c2c(C(=O)N3CCN(C(=O)c4ccco4)CC3)cn(C3CCCCC3)c(=O)c21`, for which the z-score is -0.126.

In the case of `COc1ccc(NS(=O)(=O)c2cc(NC(=O)c3ccc(C)o3)ccc2N2CCCCC2)cc1`, the z-score is -0.024.

With `CCC(=O)N1CCc2cc(S(=O)(=O)NCCCOC)ccc21`, the z-score is -0.216.

`O=C(CN1C(=O)NC2(CCCC2)C1=O)Nc1ccc(F)cc1` displayed a z-score of 0.19.

`O=C(Nc1ccccc1)C(=O)Nc1ccccn1`: the z-score is -0.125.

Compound `CN(C)C(=O)N1CCCC(C(=O)NCc2ccccc2)C1` (configuration not stated) gave a z-score of -0.341.

As to `CC(C)c1nc(-c2ccccc2)c(-c2ccccc2)[nH]1`, the z-score stood at -0.0702.

In the case of `O=C(c1ccccc1)n1nc(-c2ccccc2)nc1NCc1ccco1`, the z-score was 0.149.

`COc1ccccc1NS(=O)(=O)c1ccc(C)c(NC(=O)c2ccc(S(=O)(=O)N3CCCCCC3)cc2)c1` gave a z-score of -0.106.

`CC(=O)Nc1nnc(-c2ccc3c(c2)CCCC3)o1` showed a z-score of 0.0154.

As to `Nc1nc(SCC(=O)N2CCc3ccccc32)[nH]c(=O)c1-c1ccccc1`, the z-score is 0.47.

For the compound `CCOC(=O)c1c(-c2ccc(C)o2)csc1NC(=S)NC(=O)c1cccs1`, the z-score is 3.05 (active).

Take `C=CCn1c(SCN2C(=O)c3ccccc3C2=O)nc2ccc(Cl)cc2c1=O`: the z-score was 12.6 (active).

Take `CCOC(=O)C1=C(C)N(C)C(=O)NC1c1cc2c(cc1Br)OCO2` (configuration not stated): the z-score is 1.61.

In the case of `CN(C)S(=O)(=O)c1cccc(NC(=O)COC(=O)CCSc2ccc(Cl)cc2)c1`, the z-score was 0.722.

Regarding `CN(C(=O)COC(=O)C1CCN(S(=O)(=O)c2cccs2)CC1)C1CCS(=O)(=O)C1` (configuration not stated), the z-score is 0.776.

As for `CCC1(C)Cc2c(sc3c2c(=O)n(C)c2nnc(SCc4ccc5c(c4)OCO5)n32)CO1` (configuration not stated), the z-score was 3.12 (active).

As to `N#C/C(=C\c1ccco1)C(=O)NCC1CCCO1` (configuration not stated), the z-score is -0.0138.

Turning to `COc1ccc(Cl)cc1C(=O)NNC(=S)NC(=O)c1cc(-c2ccccc2)nc2ccccc12`, the z-score is 1.06.

Regarding `COc1ccc(-n2c(=O)[nH]cc(C(=O)Nc3ccccc3)c2=O)cc1`, the z-score stood at 0.241.

For `COc1ccc(-c2nnc(SC(C)C(=O)Nc3cccc(Cl)c3)o2)cc1` (configuration not stated), the z-score was determined as -0.517.

As to `CCOC(=O)c1cnc2c(C)c(Cl)ccc2c1Nc1ccc(S(=O)(=O)Nc2ncccn2)cc1`, the z-score was 9.28 (active).

Consider `COc1ccc(-c2c3c([nH]c(=S)c2C#N)CCC3)cc1`, for which the z-score came out at 2.17.

For the compound `COc1ccc(/C=C2\N=C(SC)SC2=O)cc1OC`, the z-score worked out at -0.325.

`COc1cc(S(=O)(=O)N(Cc2ccccc2)Cc2ccccn2)ccc1-n1cnnn1` came in with a z-score of -0.0596.

`O=C(NC(=S)Nc1ccc(Br)cn1)c1cncc(Br)c1`: the z-score was found to be 0.371.

Turning to `COC(=O)c1ccc(Cl)c(NC(=O)CN2CCN(C)CC2)c1`, the z-score is 4.17 (active).

As for `CCCCn1c(=O)c(C(=O)c2ccccc2)nc2ccccc21`, the z-score is -0.617.

With `CCCCOC(=O)c1ccc(NC(=O)Nc2ccc(OC)c(OC)c2)cc1`, the z-score was -0.113.

On to `COc1cc(NC(=O)CN(C)Cc2ccc(OC(F)F)cc2)c(C)cc1[N+](=O)[O-]`, for which the z-score was -0.0913.

In turn, `C/C=C/c1ccc(OCCCNCC(C)O)c(OC)c1` (configuration not stated) gave a z-score of 1.74.

For `CCc1cc(-c2n[nH]c(=S)n2CC(C)C)cs1`, the z-score is 1.12.

On to `Cc1ccc(CNC(=O)C2C3C=CC4(CN(Cc5cccnc5)C(=O)C24)O3)cc1` (configuration not stated), for which the z-score is -0.0986.

Regarding `Cc1ccc(NC(=O)Cc2c(Cl)cccc2Cl)cc1S(=O)(=O)N(C)C`, the z-score was 1.

Regarding `CCCCN(CCCNC(=O)C1CCN(S(=O)(=O)N2CCOCC2)CC1)c1ccccc1`, the z-score is -1.17.

On to `COc1ccccc1NC(=O)c1cc(S(=O)(=O)N2CCC3(CC2)OCCO3)ccc1F`, for which the z-score is -0.251.

Regarding `Cc1cccc(C)c1N1CCc2cn[nH]c21`, the z-score was -0.273.

As for `COc1ccc(NC2=NC(=S)N(c3ccc(C)cc3)C23CCCCC3)cc1`, the z-score was determined as 0.796.

`CCC1=NN(C(=O)c2ccc(C)cc2)C(O)(c2ccc(Br)cc2)C1` (configuration not stated) displayed a z-score of 0.175.

In the case of `Cn1c(C(=O)NCCCN2CCN(c3ccccc3F)CC2)cc2c(=O)n(C)c3ccccc3c21`, the z-score was 2.46.

With `Cc1ccc(C)c(NC(=S)NNC(=O)c2cc3c(s2)CCC(C)C3)c1` (configuration not stated), the z-score was 10.3 (active).

For `CCn1c(COc2ccc(C)cc2)nnc1SCc1nc2ccccc2[nH]1`, the z-score was -0.0293.

For the compound `COc1ccccc1OCCNc1nc2c(c(=O)n(C)c(=O)n2C)n1C`, the z-score is 1.41.

In the case of `O=C(O)C1(NS(=O)(=O)c2ccc(Cl)cc2)CCCCC1`, the z-score worked out at -0.168.

As for `CCn1c2ccccc2c2cc(N)ccc21`, the z-score was -0.216.

Consider `C/C(CC(=O)NC(C)C)=N\NC(=O)COc1cc(C)c(Br)cc1Br`, for which the z-score is 6.24 (active).

As to `COc1ccc(OC)c(NC(=O)CSc2nnc(CNC(=O)c3ccco3)o2)c1`, the z-score was -0.27.

The compound `Cc1cc(=O)n2[nH]c(C)c(-c3ccccc3)c2n1` yielded a z-score of -0.675.

With `Cc1ccc(N=Cc2cc3c(cc2O)OC(N)=C(C#N)C3c2ccccc2)cc1` (configuration not stated), the z-score was 6.28 (active).

`CC1CCc2nn(CC(=O)NCCN3CCCCC3C)cc2C1` (configuration not stated) displayed a z-score of 0.216.

As for `O=C(CSc1ccc(-c2ccccc2)nn1)c1ccccc1`, the z-score is 0.0905.

Turning to `CSc1nc(N2CCOCC2)c2c(c1C#N)CCCCC2`, the z-score is -0.315.

`CCS(=O)(=O)NCCc1csc(-c2ccccc2)n1` showed a z-score of -0.276.

The compound `COc1cc2[nH]c(=S)nc(NCC3CCCO3)c2cc1OC` (configuration not stated) registered a z-score of 0.919.

The compound `CCCNC(=O)C/C(C)=N/NC(=O)COc1ccc(C)cc1Br` registered a z-score of -0.101.

Turning to `CCCCC(=O)Nc1ccc(NC(=O)C2CC2)cn1`, the z-score was 0.324.

As to `CCc1ccc(C2C(C#N)=C(N)C(C#N)(C#N)C3=CCC(C(C)(C)C)CC32)cc1` (configuration not stated), the z-score stood at -0.0406.

For `COc1ccc(CC(=O)NCc2ccco2)cc1OC`, the z-score is -0.0499.

Consider `CCc1ccc(/C=C/C(=O)c2c(C)cc(C)[nH]c2=O)cc1`, for which the z-score was -0.106.

In the case of `CCOc1cc(CNCCSc2nnnn2C)cc(Br)c1OCc1ccccc1F`, the z-score is 0.196.

On to `Cc1ccc(-n2[nH]c(C)c(C=Nc3cc(C)ccn3)c2=O)cc1`, for which the z-score was 10.6 (active).

`Cc1csc(NC(=O)C2CCCC2)n1`: the z-score was 0.0786.

Compound `COC(=O)Nc1snnc1C` registered a z-score of -0.189.

Turning to `COc1cc(NC(=O)c2ccc3c(c2)OCO3)c2ncccc2c1`, the z-score worked out at -0.168.

As for `O=C(O)CSc1nnnn1-c1ccc2c(c1)OCCO2`, the z-score came to -0.0806.

`CC(C)CC(=O)Nc1nnn(C)n1` yielded a z-score of 0.332.

`O=C(NC1CCCCC1)C(c1ccccc1)N(Cc1ccco1)C(=O)Cn1cnc2ccccc21` (configuration not stated): the z-score was determined as -1.29.

For `CCc1cc(-c2n[nH]c(=S)n2CC)cs1`, the z-score was -0.194.

For `CSc1nc2ccccc2cc1/C=C(\C#N)c1cccc(C)c1`, the z-score is 3.99 (active).

For `COc1ccc(CN(C(=O)CO/N=C/c2ccccc2)c2ccccc2C(=O)O)cc1`, the z-score was -0.413.

`Cc1ccc(S(=O)(=O)NCCCN(C)C)cc1` registered a z-score of 2.95.

As to `CCOC(=O)c1[nH]c(C)c(C(=O)N(C)Cc2ccccc2)c1C`, the z-score is 0.89.

On to `Cc1ccc(NC(=O)COC(=O)c2ccc([N+](=O)[O-])s2)c(C)c1`, for which the z-score is 0.229.

In the case of `Cc1cccc(N(C(=O)c2csnn2)C(C(=O)NC(C)(C)C)c2ccncc2)c1` (configuration not stated), the z-score was -0.134.

On to `Cc1cc(C(=O)CSc2n[nH]c(N)n2)c(C)n1-c1cc(F)ccc1F`, for which the z-score was 6.6 (active).

The compound `Cc1nc2c(-c3ccccc3)c(C)nn2c(C)c1CCC(=O)O` showed a z-score of 0.235.

For `CCc1ccc(/C=C/C(=O)C2C(=O)c3ccccc3C2=O)cc1`, the z-score was 3.92 (active).
